Laboratory results as given in PubChem BioAssay.
For some of these results: Entries with a potency or affinity are not part of this list. Calls of active or inactive are those of the source.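 The calls were made as follows, unless noted: active = signal rise over 3 SD above mean of control wells given weak agonist, in both repeats and first screen; inactive = the rest.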

Legend:
[1] = system: TRPC4 beta (transient receptor potential cation channel C4), mouse; assay: activators of mouse TRPC4 channel, confirmation, cell-based, Fluo4 calcium, HEK293 TRPC4beta/mu-opioid, duplicates, 10 µM (AID 2426;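 active = fluorescence ratio normalized to control raised more than 50% in primary screen plus both repeat runs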); conditions: Fluo4 calcium fluorescence, at 10 µM; stronger effect = higher value
[2] = system: transient receptor potential cation channel C4 beta (TRPC4), mouse; assay: activators of mouse TRPC4 channel, confirmation, cell-based, second round, Fluo4, HEK293 TRPC4beta/mu-opioid, 1 µM (AID 2461;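 active = primary screen active and over 50% activation in each of two duplicate runs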); conditions: Fluo4 calcium fluorescence, at 1 µM; stronger effect = higher value
[3] = system: TRPC4 (transient receptor potential cation channel C4 beta), mouse; assay: positive allosteric modulators of mouse TRPC4, confirmation, cell-based, second round, Fluo-4, HEK293 TRPC4beta/mu-opioid, 1 µM (AID 2554;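 active = primary screen hit whose fluorescence ratio, in both repeats, exceeds the weak agonist control mean by 3 SD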); conditions: DAMGO EC20, Fluo-4 calcium flux, at 1 µM; stronger effect = higher value
[4] = system: TRPC4 beta (transient receptor potential cation channel C4), mouse; assay: positive allosteric modulators of mouse TRPC4, confirmation, cell-based, Fluo-4, HEK293 TRPC4beta/mu-opioid (AID 2555;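 active = primary screen hit whose calcium fluorescence ratio, in both repeats, exceeds the weak agonist control mean by 3 SD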); conditions: DAMGO EC20, Fluo-4 calcium flux, at 10 µM; stronger effect = higher value
[5] = target: Short transient receptor potential channel 4 (Mus musculus) (UniProt Q9QUQ5); assay: inhibitors of mouse TRPC4 channel, confirmation, cell-based, Fluo4, HEK293 TRPC4beta/mu-opioid (AID 2636;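 active = calcium signal cut by more than 3 SD below the full-agonist control yet still positive, in both repeats and the earlier primary screen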); conditions: DAMGO, Fluo4 calcium flux, at 10 µM; stronger effect = higher value
[6] = target: Short transient receptor potential channel 4 (Mus musculus) (UniProt Q9QUQ5); assay: inhibitors of mouse TRPC4 channel, confirmation, cell-based, second round, Fluo4, HEK293 TRPC4beta/mu-opioid, 1 µM (AID 2637;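 active = calcium signal ratio cut to more than 3 SD under the fully stimulated control mean yet still positive, in both repeats and the primary screen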;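 as to inhibition: percent of integrated ratio relative to wells lacking test compound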); conditions: Fluo4 calcium flux, DAMGO, at 1 µM; stronger effect = higher value
[7] = target: Short transient receptor potential channel 4 (Mus musculus) (UniProt Q9QUQ5); assay: mouse TRPC4 channel activators, dose response, cell-based, HEK293 TRPC4/mu-opioid, Fluo-4 calcium (AID 434937;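 active = primary screen activator hit with a dose response curve and TRPC4 channel activation at any tested dose; inactive = no activation, no dose response, or not a primary hit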)
[8] = target: Short transient receptor potential channel 4 (Mus musculus) (UniProt Q9QUQ5); assay: TRPC4 positive allosteric modulators, dose response, cell-based, HEK293 TRPC4/mu-opioid, Fluo-4 calcium, EC20 DAMGO (AID 434941;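 active = earlier screen potentiator hit that boosts the TRPC4 ion channel at some dose, with a dose response; inactive = no potentiation, no dose response, or not a prior hit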;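 also: calcium entry triggered by an EC20 dose of DAMGO at the co-expressed mu-opioid receptor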)
[9] = target: Short transient receptor potential channel 6 (Mus musculus) (UniProt Q61143); assay: inhibition of mouse TRPC6 channel, confirmation, selectivity assay for TRPC4 inhibitor project, cell-based, HEK293, membrane potential dye, duplicate (AID 434948;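 active = active in primary screen and both duplicates, each dropping signal beyond three positive-control SD with fluorescence still positive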); conditions: HEK293 TRPC6, membrane potential dye fluorescence, at 10 µM, stimulated with maximal-effect acetylcholine; stronger effect = higher value
[10] = target: Short transient receptor potential channel 6 (Mus musculus) (UniProt Q61143); assay: activation of mouse TRPC6 channel, confirmation, selectivity assay for TRPC4 activator project, cell-based, HEK293, membrane potential dye, duplicate (AID 434950;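 active = membrane potential signal rise above negative control mean plus 3 SD in both duplicates, also active in the earlier TRPC4 screen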); conditions: HEK293 TRPC6, membrane potential fluorescence, at 10 µM; stronger effect = higher value
[11] = target: Short transient receptor potential channel 6 (Mus musculus) (UniProt Q61143); assay: TRPC6 potentiation by TRPC4 potentiator hits, confirmation, selectivity assay for TRPC4 potentiator project, HEK293 cells, membrane potential dye, duplicate (AID 434952;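 active = compound raising the membrane signal above positive-control mean plus 3 SD in both repeats, and a primary screen hit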); conditions: HEK293 TRPC6, membrane potential dye fluorescence, at 10 µM, maximal acetylcholine added after compound; stronger effect = higher value
[12] = target: Short transient receptor potential channel 4 (Mus musculus) (UniProt Q9QUQ5); assay: calcium flux activators in TRPC4/5HT1a cells, counter-screen for TRPC4 activator project, cell-based, second counter screen, HEK293 TRPC4/5HT1a, Fluo-4 (AID 434977;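 active = calcium signal rise above buffer-control mean plus 5 SD in both duplicates, and also a hit in the primary screen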); conditions: Fluo-4 calcium flux, at 10 µM; stronger effect = higher value
[13] = calcium flux inhibitors in TRPC4/5HT1a cells, confirmation, counter-screen for TRPC4 inhibitor project, cell-based, second counter screen, HEK293 TRPC4/5HT1a, Fluo-4 (AID 434978;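 active = primary screen active whose calcium signal fell more than 3 SD beyond the full-serotonin control mean in both duplicate plates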;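 as to outcome: serotonin given first at submaximal then at maximal dose after compound preincubation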); conditions: Fluo-4 calcium flux, at 10 µM, serotonin added to trigger calcium flux; stronger effect = higher value
[14] = system: TRPC4 (mouse), co-expressed with 5HT1a in HEK293; assay: calcium flux potentiators in TRPC4/5HT1a cells, confirmation, counter-screen for TRPC4 potentiator project, cell-based, second counter screen, HEK293 TRPC4/5HT1a, Fluo-4 (AID 434979); conditions: Fluo-4 calcium flux, at 10 µM, serotonin added at its EC20 dose; stronger effect = higher value
[15] = calcium flux activation in mu-opioid HEK293 cells, confirmation, counter-screen for TRPC4 activator project, cell-based, HEK293 mu-opioid receptor line (AID 449723;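 active = hit in primary screen, with calcium signal over 5 SD above buffer well mean in both duplicates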;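 also: counter screen cells carry the mu-opioid receptor alone and lack TRPC4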); conditions: Fluo-4 calcium fluorescence, at 10 µM; stronger effect = higher value
[16] = calcium flux enhancement in mu-opioid HEK293 cells, confirmation, counter-screen for TRPC4 allosteric potentiator project, cell-based, HEK293 mu-opioid receptor line (AID 449724;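 active = calcium signal rise more than 3 SD above the low-dose agonist control mean, in both duplicate plates and the primary screen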); conditions: Fluo-4 calcium flux, at 10 µM, compound added before EC20 DAMGO stimulus; stronger effect = higher value

Chain of Short transient receptor potential channel 6 (Mus musculus) (Q61143 whole entry, looked up): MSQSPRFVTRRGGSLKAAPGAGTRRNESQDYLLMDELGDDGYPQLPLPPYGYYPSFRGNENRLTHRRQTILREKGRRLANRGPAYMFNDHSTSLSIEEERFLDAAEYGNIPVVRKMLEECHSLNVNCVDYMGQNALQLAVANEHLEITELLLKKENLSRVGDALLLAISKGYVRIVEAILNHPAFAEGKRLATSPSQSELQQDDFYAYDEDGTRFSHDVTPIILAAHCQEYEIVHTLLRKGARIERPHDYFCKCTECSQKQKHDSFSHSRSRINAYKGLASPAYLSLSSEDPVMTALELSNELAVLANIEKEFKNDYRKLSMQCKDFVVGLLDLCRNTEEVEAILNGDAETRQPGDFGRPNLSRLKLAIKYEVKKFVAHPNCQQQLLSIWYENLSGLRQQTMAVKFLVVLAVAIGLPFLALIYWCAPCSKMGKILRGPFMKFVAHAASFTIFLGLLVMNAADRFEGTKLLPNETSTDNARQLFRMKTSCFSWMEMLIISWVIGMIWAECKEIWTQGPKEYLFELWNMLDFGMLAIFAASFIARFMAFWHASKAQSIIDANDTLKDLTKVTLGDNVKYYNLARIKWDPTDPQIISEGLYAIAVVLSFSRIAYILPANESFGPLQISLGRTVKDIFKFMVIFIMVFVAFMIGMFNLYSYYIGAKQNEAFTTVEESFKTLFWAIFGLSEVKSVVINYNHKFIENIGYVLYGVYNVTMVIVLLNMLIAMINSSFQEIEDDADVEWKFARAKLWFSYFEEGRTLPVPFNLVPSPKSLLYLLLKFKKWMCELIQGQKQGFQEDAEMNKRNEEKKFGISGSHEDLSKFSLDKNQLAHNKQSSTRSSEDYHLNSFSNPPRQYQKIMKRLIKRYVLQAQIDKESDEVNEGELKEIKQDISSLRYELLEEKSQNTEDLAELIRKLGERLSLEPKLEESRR
Chain of Short transient receptor potential channel 4 (Mus musculus) (Q9QUQ5 whole entry, looked up): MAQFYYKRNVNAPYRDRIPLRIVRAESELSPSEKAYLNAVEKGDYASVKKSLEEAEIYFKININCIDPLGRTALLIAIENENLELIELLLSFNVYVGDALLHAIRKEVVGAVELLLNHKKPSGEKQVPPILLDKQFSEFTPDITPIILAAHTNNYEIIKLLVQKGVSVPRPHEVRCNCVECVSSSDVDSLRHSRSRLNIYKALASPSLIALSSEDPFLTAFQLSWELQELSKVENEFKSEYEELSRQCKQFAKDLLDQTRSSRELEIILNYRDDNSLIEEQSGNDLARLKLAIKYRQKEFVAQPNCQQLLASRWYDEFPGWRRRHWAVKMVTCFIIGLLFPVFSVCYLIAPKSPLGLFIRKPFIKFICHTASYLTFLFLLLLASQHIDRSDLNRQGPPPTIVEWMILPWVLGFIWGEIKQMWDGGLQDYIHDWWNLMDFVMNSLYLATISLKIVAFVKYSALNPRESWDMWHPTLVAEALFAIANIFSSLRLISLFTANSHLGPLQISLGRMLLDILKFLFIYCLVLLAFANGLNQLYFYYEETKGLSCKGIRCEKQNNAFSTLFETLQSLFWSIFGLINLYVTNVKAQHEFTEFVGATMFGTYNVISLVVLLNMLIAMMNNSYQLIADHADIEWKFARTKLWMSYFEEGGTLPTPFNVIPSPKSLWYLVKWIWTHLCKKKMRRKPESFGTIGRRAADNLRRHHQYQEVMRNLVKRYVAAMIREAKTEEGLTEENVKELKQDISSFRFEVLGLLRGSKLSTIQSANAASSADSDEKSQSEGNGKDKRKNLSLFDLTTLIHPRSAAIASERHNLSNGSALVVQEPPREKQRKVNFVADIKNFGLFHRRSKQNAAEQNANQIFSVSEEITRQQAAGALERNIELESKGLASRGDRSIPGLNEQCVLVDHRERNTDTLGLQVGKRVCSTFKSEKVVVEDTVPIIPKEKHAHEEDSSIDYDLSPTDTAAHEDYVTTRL

Cc1cc(Nc2ccccc2)nc2cc(O)ccc12
outcome [1]: inactive
outcome [2]: inactive
outcome [3]: inactive
outcome [4]: inactive
inhibition [5]: 93% (active)
inhibition [6]: 52% (active)
outcome [7]: inactive
outcome [8]: inactive
outcome [9]: inactive
outcome [10]: inactive
outcome [11]: inactive
outcome [12]: inactive
inhibition [13]: 14.4% (active)
outcome [14]: inactive
outcome [15]: inactive
outcome [16]: inactive

CCCCN(CCCC)/C(N)=N/c1nc(C)cc(C)n1
outcome [1]: inactive
outcome [2]: inactive
outcome [3]: inactive
outcome [4]: inactive
outcome [5]: inactive
outcome [6]: inactive
outcome [7]: inactive
outcome [8]: inactive
outcome [9]: inactive
outcome [10]: inactive
outcome [11]: inactive
outcome [12]: inactive
inhibition [13]: 35.1% (active)
outcome [14]: inactive
outcome [15]: inactive
outcome [16]: inactive

Clc1ccc(COc2ccccc2CNCc2cccnc2)cc1
outcome [1]: inactive
outcome [2]: inactive
outcome [3]: inactive
outcome [4]: inactive
inhibition [5]: 94% (active)
outcome [6]: inactive
outcome [7]: inactive
outcome [8]: inactive
outcome [9]: inactive
outcome [10]: inactive
outcome [11]: inactive
outcome [12]: inactive
inhibition [13]: 27.8% (active)
outcome [14]: inactive
outcome [15]: inactive
outcome [16]: inactive

OCCNCc1cc(Br)ccc1OCc1ccc(F)cc1
outcome [1]: inactive
outcome [2]: inactive
outcome [3]: inactive
outcome [4]: inactive
inhibition [5]: 94% (active)
inhibition [6]: 45% (active)
outcome [7]: inactive
outcome [8]: inactive
outcome [9]: inactive
outcome [10]: inactive
outcome [11]: inactive
outcome [12]: inactive
inhibition [13]: 21.1% (active)
outcome [14]: inactive
outcome [15]: inactive
outcome [16]: inactive

CCCCCC[N+](C)(C)CC/C=C1/c2ccccc2Sc2ccc(Cl)cc21
outcome [1]: inactive
outcome [2]: inactive
outcome [3]: inactive
outcome [4]: inactive
inhibition [5]: 83% (active)
inhibition [6]: 61% (active)
outcome [7]: inactive
outcome [8]: inactive
inhibition [9]: 42.5% (active)
outcome [10]: inactive
outcome [11]: inactive
outcome [12]: inactive
inhibition [13]: 31.8% (active)
outcome [14]: inactive
outcome [15]: inactive
outcome [16]: inactive

Nc1c2c(nc3c1CCCC3)CCCC2 (tested in a mixture with another compound)
outcome [1]: inactive
outcome [2]: inactive
outcome [3]: inactive
outcome [4]: inactive
inhibition [5]: 94% (active)
inhibition [6]: 60% (active)
outcome [7]: inactive
outcome [8]: inactive
outcome [9]: inactive
outcome [10]: inactive
outcome [11]: inactive
outcome [12]: inactive
inhibition [13]: 18.3% (active)
outcome [14]: inactive
outcome [15]: inactive
outcome [16]: inactive

CCCC[n+]1c2ccccc2cc2ccccc21
outcome [1]: inactive
outcome [2]: inactive
outcome [3]: inactive
outcome [4]: inactive
inhibition [5]: 87% (active)
inhibition [6]: 54% (active)
outcome [7]: inactive
outcome [8]: inactive
outcome [9]: inactive
outcome [10]: inactive
outcome [11]: inactive
outcome [12]: inactive
inhibition [13]: 18.4% (active)
outcome [14]: inactive
outcome [15]: inactive
outcome [16]: inactive

COC(=O)c1cccc(Nc2c3c(nc4ccccc24)CCC3)c1
outcome [1]: inactive
outcome [2]: inactive
outcome [3]: inactive
outcome [4]: inactive
inhibition [5]: 96% (active)
outcome [6]: inactive
outcome [7]: inactive
outcome [8]: inactive
outcome [9]: inactive
outcome [10]: inactive
outcome [11]: inactive
outcome [12]: inactive
inhibition [13]: 30.4% (active)
outcome [14]: inactive
outcome [15]: inactive
outcome [16]: inactive

COc1ccc(SC[C@H](Cc2ccccc2)N2CCN(C)CCC2=O)cc1
outcome [1]: inactive
outcome [2]: inactive
outcome [3]: inactive
outcome [4]: inactive
inhibition [5]: 95% (active)
inhibition [6]: 40% (active)
outcome [7]: inactive
outcome [8]: inactive
outcome [9]: inactive
outcome [10]: inactive
outcome [11]: inactive
outcome [12]: inactive
outcome [13]: inactive
outcome [14]: inactive
outcome [15]: inactive
outcome [16]: inactive

CC12CC3(C)CC(C)(C1)CC(NC(=O)N1CCCC1)(C2)C3
outcome [1]: inactive
outcome [2]: inactive
outcome [3]: inactive
outcome [4]: inactive
inhibition [5]: 76% (active)
outcome [6]: inactive
outcome [7]: inactive
outcome [8]: inactive
outcome [9]: inactive
outcome [10]: inactive
outcome [11]: inactive
outcome [12]: inactive
outcome [13]: inactive
outcome [14]: inactive
outcome [15]: inactive
outcome [16]: inactive

COc1ccc(OC)c(Nc2cc(-c3ccccc3)nc(N)n2)c1
outcome [1]: inactive
outcome [2]: inactive
outcome [3]: inactive
outcome [4]: inactive
inhibition [5]: 100% (active)
inhibition [6]: 49% (active)
outcome [7]: inactive
outcome [8]: inactive
inhibition [9]: 55.5% (active)
outcome [10]: inactive
outcome [11]: inactive
outcome [12]: inactive
inhibition [13]: 37.9% (active)
outcome [14]: inactive
outcome [15]: inactive
outcome [16]: inactive

CCOC(=O)C1(Cc2ccccc2)CCN(CC2CC=CCC2)CC1 (stereo unspecified)
outcome [1]: inactive
outcome [2]: inactive
outcome [3]: inactive
outcome [4]: inactive
inhibition [5]: 93% (active)
outcome [6]: inactive
outcome [7]: inactive
outcome [8]: inactive
outcome [9]: inactive
outcome [10]: inactive
outcome [11]: inactive
outcome [12]: inactive
outcome [13]: inactive
outcome [14]: inactive
outcome [15]: inactive
outcome [16]: inactive

O=C(CCN1CCc2ccccc2C(O)(c2ccccc2)C1)c1ccc2c(c1)OCCO2 (stereo unspecified)
outcome [1]: inactive
outcome [2]: inactive
outcome [3]: inactive
outcome [4]: inactive
outcome [5]: inactive
outcome [6]: inactive
outcome [7]: inactive
outcome [8]: inactive
outcome [9]: inactive
outcome [10]: inactive
outcome [11]: inactive
outcome [12]: inactive
inhibition [13]: 39.2% (active)
outcome [14]: inactive
outcome [15]: inactive
outcome [16]: inactive

Cc1cc([N+](=O)[O-])ccc1NCc1ccco1
outcome [1]: inactive
outcome [2]: inactive
outcome [3]: inactive
outcome [4]: inactive
inhibition [5]: 92% (active)
outcome [6]: inactive
outcome [7]: inactive
outcome [8]: inactive
outcome [9]: inactive
outcome [10]: inactive
outcome [11]: inactive
outcome [12]: inactive
inhibition [13]: 14.5% (active)
outcome [14]: inactive
outcome [15]: inactive
outcome [16]: inactive

Cc1ccc2nc(C)cc(Nc3ccc4c(c3)OCCO4)c2c1
outcome [1]: inactive
outcome [2]: inactive
outcome [3]: inactive
outcome [4]: inactive
inhibition [5]: 90% (active)
outcome [6]: inactive
outcome [7]: inactive
outcome [8]: inactive
inhibition [9]: 50% (active)
outcome [10]: inactive
outcome [11]: inactive
outcome [12]: inactive
outcome [13]: inactive
outcome [14]: inactive
outcome [15]: inactive
outcome [16]: inactive

CCCCn1c(NC(=O)c2ccccc2)nc2ccccc21
outcome [1]: inactive
outcome [2]: inactive
outcome [3]: inactive
potentiation [4]: 20% (active)
outcome [5]: inactive
outcome [6]: inactive
outcome [7]: inactive
outcome [8]: inactive
outcome [9]: inactive
outcome [10]: inactive
outcome [11]: inactive
outcome [12]: inactive
outcome [13]: inactive
outcome [14]: inactive
outcome [15]: inactive
outcome [16]: inactive
